Assay results: PubChem BioAssay
Calls of active or inactive are those of the source.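 How the source made its calls, unless noted: active means inhibition of the reporter signal at or above 50%; inactive means inhibition below 50%.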

What was measured:
[1] = inhibitors of TNFa-induced NFkB p65 translocation, primary screen, imaging, HUVEC, MLSMR starter and 10KST1 sets (AID 438;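 active means inhibition above 20% together with a positive visual image hit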;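 further: compound added about 3h40 before a 20 min TNFalpha stimulation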;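 on inhibition: signal is the nuclear over cytoplasmic p65 intensity ratio per well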); conditions: HUVEC TNFa-induced p65 nuclear translocation; cell count: measured here: nuclei count (cytotoxicity indicator), at 2.08 µM; inhibition: at 2 µM, stronger effect = higher value, 0% TNFa-plus-vehicle, 100% no-TNFa wells
[2] = reduction of polyQ htt aggregates in cells – imaging, exon1htt(103Q)mCFP cells, high-content imaging, primary screen (AID 483;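 active means visual image review flags a hit and inhibition of aggregation exceeds 20%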;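 further: compound exposure lasted 3 days before fixation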;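 on nuclei count: percent of the per-plate median nuclei count of sample wells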); conditions: exon1htt(103Q)mCFP cell line, aggregate imaging, at 2 µM; inhibition of aggregation: stronger effect = higher value; nuclei count: measured here: cell count, toxicity
[3] = endothelial E-selectin expression blockers – imaging, HUVEC, immunofluorescence, MLSMR starter and 10KST1 sets, primary screen (AID 487;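 active means visually confirmed hit in the image check and inhibition above 20%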;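 on inhibition: signal is fraction of cell area covered by stained E-selectin grains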;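 on nuclei count: 100% = median nuclei count of all wells on the same plate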); conditions: HUVEC TNFalpha-induced E-selectin immunofluorescence imaging, at 2 µM; inhibition: stronger effect = higher value; nuclei count: measured here: cell number, toxicity
[4] = molecular target: Voltage-gated potassium channel subunit beta-2 (Rattus norvegicus) (UniProt P62483); experiment: inhibitors of rat Kvbeta2 reductase activity – biochemical, NADPH fluorescence, primary screen (AID 622;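 active means fluorescence slope higher than the sample average by over 3 SD, cut at about -0.22 in these data, passing the limit was not always enough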;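 further: slope of raw intensity against log time taken from 70 to 1610 s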); conditions: recombinant KvBeta, 4-cyanobenzaldehyde reduction, at 10 µM, stronger effect = higher value
[5] = molecular target: Voltage-gated potassium channel subunit beta-2 (Rattus norvegicus) (UniProt P62483); experiment: enhancers of rat Kvbeta2 NADPH turnover – biochemical, NADPH fluorescence, primary screen (AID 623;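 active means NADPH fluorescence slope more negative than the mean of all samples by about 3 SD, 99.7% confidence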;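 further: fluorescence intensity change per second fitted from 20 to 320 s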); conditions: Recombinant KvBeta, NADPH fluorescence decrease slope, 10 min; at 10 µM; stronger effect = lower value
[6] = molecular target: Alpha-2C adrenergic receptor (Homo sapiens) (UniProt P18825); experiment: compounds altering alpha2C-coupled GIRK flux – cell-based, HEK293 alpha2C/GIRK1/2, thallium flux, primary screen (AID 624;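 active means fluorescence slope after compound addition differing from the mean of all screened samples at 99.7% confidence, in either direction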;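 further: slope of fluorescence ratio to pre-addition baseline per second over 15 to 24 s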); conditions: thallium flux BTC fluorescence, at 10 µM, actives lie on both sides
[7] = blockers of RIG-like receptor reporter activation – cell-based, Sendai virus stimulus, luciferase, 10K MLSCN set, TLR/RLR signaling modifier project, primary screen (AID 602276;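 active means inhibition at or above 50% at 10 µM; inactive means inhibition below 50%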;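 further: firefly luciferase from ISG56 promoter only with Renilla not read in this screen; 0% = Sendai virus plus DMSO and 100% = medium plus DMSO without virus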); conditions: HEK293 RL24 IRF3 luciferase reporter, at 10 µM, stronger effect = higher value
[8] = TLR3 IRF3 reporter activation blockers – cell-based, poly I:C stimulus, luciferase, 10K MLSCN set, primary screen (AID 602277); conditions: HEK293-TLR3 RL24 IRF3 luciferase reporter, at 10 µM, stronger effect = higher value

Voltage-gated potassium channel subunit beta-2 (Rattus norvegicus), sequence (P62483 whole entry, looked up): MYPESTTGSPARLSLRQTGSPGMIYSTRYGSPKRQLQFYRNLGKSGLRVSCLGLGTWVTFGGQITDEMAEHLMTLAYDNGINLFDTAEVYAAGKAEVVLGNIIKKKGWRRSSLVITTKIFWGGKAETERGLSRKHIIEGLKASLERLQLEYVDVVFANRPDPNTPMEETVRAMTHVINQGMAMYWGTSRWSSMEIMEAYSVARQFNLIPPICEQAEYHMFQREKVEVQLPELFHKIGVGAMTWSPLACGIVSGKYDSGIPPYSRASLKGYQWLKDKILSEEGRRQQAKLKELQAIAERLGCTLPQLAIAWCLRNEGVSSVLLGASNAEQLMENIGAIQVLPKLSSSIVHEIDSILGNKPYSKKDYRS
Alpha-2C adrenergic receptor (Homo sapiens), sequence (P18825 whole entry, looked up): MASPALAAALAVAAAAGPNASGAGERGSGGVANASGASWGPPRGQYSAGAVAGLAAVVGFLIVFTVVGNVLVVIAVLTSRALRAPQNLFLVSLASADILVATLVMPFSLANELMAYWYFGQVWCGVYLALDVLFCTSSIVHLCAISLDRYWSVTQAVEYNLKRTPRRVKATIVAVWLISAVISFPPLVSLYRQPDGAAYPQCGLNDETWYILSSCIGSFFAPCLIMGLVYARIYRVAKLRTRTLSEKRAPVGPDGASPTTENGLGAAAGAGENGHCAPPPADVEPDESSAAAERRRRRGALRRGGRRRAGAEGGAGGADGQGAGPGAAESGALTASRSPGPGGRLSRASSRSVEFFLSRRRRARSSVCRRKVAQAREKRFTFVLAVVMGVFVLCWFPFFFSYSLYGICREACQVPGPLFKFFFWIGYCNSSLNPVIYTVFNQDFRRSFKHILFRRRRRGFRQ

With `CC(NC(=O)c1ccco1)c1ccc2c(c1)OCCO2` (configuration not stated) as the molecule, how does the cell count [1] read?
The cell count was 418.

What about the inhibition [1] of the same molecule?
The inhibition was 9.3% (inactive).

And the inhibition of aggregation [2]?
The inhibition of aggregation was 10% (inactive).

And the nuclei count [2]?
Its nuclei count is 89.2%.

What about the inhibition [3] of the same molecule?
The inhibition was -95% (inactive).

And the nuclei count [3]?
The nuclei count was 105%.

And the fluorescence slope [4]?
Its fluorescence slope is -0.431 (inactive).

What about the NADPH fluorescence slope [5] of the same molecule?
The NADPH fluorescence slope was -2.6e-05 (inactive).

What about the slope [6] of the same molecule?
Its slope is 0.00638 (inactive).

What about the inhibition [7] of the same molecule?
Its inhibition is 9.46% (inactive).

And the inhibition [8]?
The inhibition was 15.1% (inactive).

With `CCOC(=O)CSc1nn(C)c(=S)s1` as the molecule, how does the cell count [1] read?
Its cell count is 723.

And the inhibition [1]?
The inhibition was 0.6% (inactive).

And the inhibition of aggregation [2]?
Its inhibition of aggregation is -4.4% (inactive).

What about the nuclei count [2] of the same molecule?
The nuclei count was 108%.

What about the inhibition [3] of the same molecule?
The inhibition was -19.1% (inactive).

What about the nuclei count [3] of the same molecule?
The nuclei count was 104%.

And the fluorescence slope [4]?
The fluorescence slope was -0.573 (inactive).

What about the NADPH fluorescence slope [5] of the same molecule?
The NADPH fluorescence slope was -1.7e-05 (inactive).

What about the slope [6] of the same molecule?
The slope was 0.00733 (inactive).

What about the inhibition [7] of the same molecule?
Its inhibition is 3.99% (inactive).

And the inhibition [8]?
The inhibition was 21.1% (inactive).

For `CC1=C(C)C(=O)NC(Nc2nc(C)c3cc(C)cc(C)c3n2)N1` (configuration not stated), which cell count [1] is on record?
The cell count was 540.

And the inhibition [1]?
The inhibition was -14.3% (inactive).

What about the inhibition of aggregation [2] of the same molecule?
The inhibition of aggregation was -9.7% (inactive).

And the nuclei count [2]?
The nuclei count was 103%.

And the inhibition [3]?
Its inhibition is 5.2% (inactive).

What about the nuclei count [3] of the same molecule?
The nuclei count was 115%.

What about the fluorescence slope [4] of the same molecule?
The fluorescence slope was -0.285 (inactive).

What about the NADPH fluorescence slope [5] of the same molecule?
The NADPH fluorescence slope was -2.3e-05 (inactive).

What about the slope [6] of the same molecule?
The slope was 0.00676 (inactive).

What about the inhibition [7] of the same molecule?
Its inhibition is 7.09% (inactive).

What about the inhibition [8] of the same molecule?
The inhibition was -49.5% (inactive).

Which cell count [1] does the source give for `COc1ccc(-c2nnc(SC(C)C(=O)Nc3nccs3)n2-c2ccccc2)cc1OC` (configuration not stated) here?
The cell count was 548.

And the inhibition [1]?
Its inhibition is -8% (inactive).

And the inhibition of aggregation [2]?
The inhibition of aggregation was 2.8% (inactive).

What about the nuclei count [2] of the same molecule?
The nuclei count was 82.2%.

And the inhibition [3]?
Its inhibition is -36.4% (inactive).

What about the nuclei count [3] of the same molecule?
Its nuclei count is 93.8%.

And the fluorescence slope [4]?
The fluorescence slope was -0.496 (inactive).

And the NADPH fluorescence slope [5]?
Its NADPH fluorescence slope is 2.4e-05 (inactive).

And the slope [6]?
Its slope is 0.0047 (inactive).

And the inhibition [7]?
The inhibition was -14.8% (inactive).

What about the inhibition [8] of the same molecule?
The inhibition was -2.92% (inactive).

Which results are given for `Cc1nc2ccccc2n1CCC(=O)Nc1cccc(F)c1`?
cell count [1]: 606; inhibition [1]: -4.8% (inactive); inhibition of aggregation [2]: 0.2% (inactive); nuclei count [2]: 100%; inhibition [3]: -23.9% (inactive); nuclei count [3]: 110%; fluorescence slope [4]: -0.303 (inactive); NADPH fluorescence slope [5]: 9.1e-07 (inactive); slope [6]: 0.00551 (inactive); inhibition [7]: 16.2% (inactive); inhibition [8]: 4.83% (inactive)

With `Cn1nc(-c2ccc(N3CCCCC3)c(NC(=O)c3ccco3)c2)c2ccccc2c1=O` as the molecule, how does the cell count [1] read?
The cell count was 672.

What about the inhibition [1] of the same molecule?
Its inhibition is -15.6% (inactive).

What about the inhibition of aggregation [2] of the same molecule?
Its inhibition of aggregation is -14.2% (inactive).

What about the nuclei count [2] of the same molecule?
The nuclei count was 62.8%.

And the inhibition [3]?
Its inhibition is 32.2% (inactive).

And the nuclei count [3]?
Its nuclei count is 84.4%.

And the fluorescence slope [4]?
The fluorescence slope was -0.5 (inactive).

And the NADPH fluorescence slope [5]?
Its NADPH fluorescence slope is -5.2e-06 (inactive).

And the slope [6]?
Its slope is 0.00571 (inactive).

And the inhibition [7]?
The inhibition was 13.4% (inactive).

What about the inhibition [8] of the same molecule?
The inhibition was 75.2% (active).

With `COc1ccc(CCNC(=O)c2cnn3ccccc23)c(OC)c1OC` as the molecule, how does the cell count [1] read?
Its cell count is 779.

And the inhibition [1]?
Its inhibition is -4.5% (inactive).

What about the inhibition of aggregation [2] of the same molecule?
The inhibition of aggregation was -37.7% (inactive).

What about the nuclei count [2] of the same molecule?
The nuclei count was 108%.

And the inhibition [3]?
The inhibition was -59.3% (inactive).

And the nuclei count [3]?
Its nuclei count is 115%.

What about the fluorescence slope [4] of the same molecule?
The fluorescence slope was -0.558 (inactive).

What about the NADPH fluorescence slope [5] of the same molecule?
The NADPH fluorescence slope was -4.4e-06 (inactive).

What about the slope [6] of the same molecule?
The slope was 0.00687 (inactive).

What about the inhibition [7] of the same molecule?
The inhibition was 1.42% (inactive).

What about the inhibition [8] of the same molecule?
The inhibition was -10.8% (inactive).
